According to PubChem BioAssay AID2501 (Southern Research Specialized Biocontainment Screening …, 2010):
Several values for one entry are separate records, joined by “and”; a condition that tells them apart may be missing. Equal values may be shown once. Out of some 2,200 compounds screened, about 1,200 (55%) were called active. The set was probably picked from earlier hits. The list shows a part of the results. A number with no mark means an inactive call. No cut-off is given here; in the data, nearly all actives have IC50 up to about 92 µM.

Assay: counter assay for TAg ATPase ADP read-out – biochemical, ADP-Hunter, fluorescence, counter-screen (AID 2501);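 note: purified T antigen ATPase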;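 for inhibition: 0% = enzyme with vehicle and 100% = reference inhibitor wells; higher means more inhibition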
Settings: series mostly up to 100 µM; inhibition: at the top concentration
With COc1cccc(C2C(C(C)=O)=C(O)C(=O)N2CCNCCO)c1 (stereo not given) the “inhibition” value was 9.86%.
With COc1cc(/C=C2\C(=O)ON=C2c2ccc(Cl)cc2)ccc1O the IC50 was 18.5 µM (active).
In the case of Cc1[nH]nc2c1C(C(C)c1ccccc1)C(C#N)=C(N)O2 (stereo not given), the “inhibition” value is reported as -5.83%.
In the case of C=CCOC(=O)C1=C[C@@H](c2ccc3c(c2)OCO3)C[C@@H](OCCCCO)O1, the “inhibition” value is reported as 11.6% [at 50 µM].
With Cc1ccsc1C(=O)N1CCCC(CCC(=O)N2CCN(c3ccccn3)CC2)C1 (stereo not given) the “inhibition” value was -0.27%.
For Cc1occc1C(=O)N/N=C/C=C/c1ccc(N(C)C)cc1, the IC50 was 12.2 µM (active).
With CC1=C(C#N)c2nc(N)c(C#N)c(C)c2/C1=C\c1ccc(-c2ccccc2C(=O)O)o1 the “inhibition” value was 24.6%.
For Nc1nc(Sc2c([N+](=O)[O-])cc(C(F)(F)F)cc2[N+](=O)[O-])n[nH]1, the “inhibition” value was 0.27%.
In the case of CCOc1ccc(NCc2nnc(SCC(=O)Nc3cc(C)on3)n2-c2ccc(OC)cc2)cc1, the IC50 is reported as 13.5 µM (active).
With NC(=O)Cn1c(=O)n(Cc2ccco2)c(=O)c2c3c(sc21)CCCCC3 the “inhibition” value was -31.5%.
In the case of CCN(CC)c1ccc(NC(=O)CCNC(=O)c2ccco2)cc1, the IC50 is reported as 5.22 µM (active).
In the case of COc1ccc(Nc2ccc(OC)cc2)cc1, the IC50 is reported as 11.3 µM (active).
With O=c1c2c3c(sc2n2c(=S)[nH]nc2n1-c1ccccc1)CCC3 the IC50 was 18.4 µM (active).
For COc1cc(OC)c(C2CC(=O)N3CN(c4ccc(C)cc4)CSC3=C2C#N)cc1OC (stereo not given), the IC50 was 68 µM (active).
In the case of CCOC1=C/C(=C/c2c(N)n3nc(-c4ccccc4)sc3nc2=O)C=CC1=O, the IC50 is reported as 11.2 µM (active).
In the case of CNC(=O)c1ccc(-c2sc3nc(N4CCOCC4)c4c(c3c2N)CC(C)(C)OC4)o1, the IC50 is reported as 3.18 µM (active).
With CC(=O)N1c2c(cc(Br)cc2S(=O)(=O)N2CCCCC2)CC1C (stereo not given) the “inhibition” value was 17.1%.
In the case of Cc1c(CC(=O)N2CCN(C(=O)C3COc4ccccc4O3)CC2)c(=O)oc2c(O)c(O)ccc12 (stereo not given), the IC50 is reported as 5.3 µM (active).
For Cc1ccccc1OCC(=O)NCC(=O)OCC(=O)c1ccc([N+](=O)[O-])cc1, the “inhibition” value was 5.49%.
For CCN(CC)c1ccc(NC(=O)COC(=O)COc2ccccc2[N+](=O)[O-])cc1, the IC50 was 6.35 µM (active).
In the case of Oc1ccc(Nc2nc(Cl)nc(NCc3ccco3)n2)cc1, the IC50 is reported as 6.71 µM (active).
For CCCCNC(=S)N(CCN(C)C)Cc1cc2cc3c(cc2[nH]c1=O)OCCO3, the “inhibition” value was 1.93%.
In the case of CCOc1ccc(N2C(=O)CC(N3CCOCC3)C2=O)cc1 (stereo not given), the “inhibition” value is reported as -1.89%.
For CC1=NN(c2cccc(C(=O)O)c2)C(=O)/C1=C\C=C\c1ccco1, the “inhibition” value was 7.38%.
For O=c1c(-c2ccc(O)cc2)coc2cc(OC3OC(CO)C(O)C(O)C3O)ccc12 (stereo not given), the IC50 was 12.9 µM (active).
With COc1cc(OC)c(C2CC(=O)N3CN(c4ccccc4C)CSC3=C2C#N)cc1OC (stereo not given) the “inhibition” value was 26.7%.
For Oc1ccc(/C=N/N2CCN(c3ccccn3)CC2)cc1, the IC50 was 10.4 µM (active).
With Cc1cc(N/N=C/c2ccc(O)cc2O)nc(N2CCOCC2)n1 the IC50 was 22.7 µM (active).
For C/C(=N\NC(=O)CCC(=O)Nc1ccc(C)c(C)c1)c1cccs1, the “inhibition” value was -20.1%.
For N#C/C(C(=O)Nc1ccc(Cl)cc1)=C(/S)Nc1ccccc1, the IC50 was 21.8 µM (active).
With COc1cccc(CC2(CO)CCCN(Cc3sc(N4CCCC4)nc3Cl)C2)c1 (stereo not given) the “inhibition” value was -4.63%.
With Cc1nc2cc(-c3ccsc3-n3c(C)ccc3C)[nH]n2c(=O)c1Cl the “inhibition” value was -94.4%.
With Cc1ccc(S(=O)(=O)Nc2c(O)ccc3ccccc23)cc1 the IC50 was 70.6 µM (active).
In the case of CCS(=O)(=O)c1ncc(Cl)c(C(=O)Nc2ccc(S(=O)(=O)N3CCC(C)CC3)cc2)n1, the “inhibition” value is reported as -17.6%.
With O=C(Cn1c(=O)n(Cc2ccco2)c(=O)c2c3c(sc21)CCCCC3)c1ccccc1 the “inhibition” value was -11.9%.
For COc1ccc(C(=O)N/N=C/c2ccc(OC)c(CN3CCc4cc(OC)c(OC)cc4C3C)c2)cc1 (stereo not given), the “inhibition” value was 7.43%.
With CCNc1ccc(N=Nc2c(C)n(C)n(-c3ccccc3)c2=O)cc1 the IC50 was 3.42 µM (active).
In the case of COc1cccc(C(=O)Nc2ccc3c(c2)n(C)c(=O)n3C)c1, the IC50 is reported as 12.6 µM (active).
With CCOC(=O)c1c(C)[nH]c(C(=O)OCC(=O)Nc2cc(Cl)ccc2OC)c1C the “inhibition” value was -25.2%.
In the case of Cc1cccc(C)c1NC(=O)CSCC(=O)c1ccc(O)c(O)c1, the IC50 is reported as 10.3 µM (active).
With CN1CCN(S(=O)(=O)c2ccc(N3CCN(c4ccc(O)cc4)CC3)c([N+](=O)[O-])c2)CC1 the IC50 was 4.03 µM (active).
In the case of CC1=C(C#N)C(=O)N(C2CCS(=O)(=O)C2)C(=O)/C1=C\c1ccco1 (stereo not given), the IC50 is reported as 82 µM (active).
With CCCCCn1c(=O)c2ccccc2n2c(=S)[nH]nc12 the IC50 was 11.7 µM (active).
With COc1cc(/C=C(\C#N)c2ccccn2)cc(OC)c1O the IC50 was 4.83 µM (active).
In the case of CC1=C(C)CS(=O)N(S(=O)(=O)c2ccccc2)C1 (stereo not given), the “inhibition” value is reported as 0.26%.
For CC(=O)c1cccc(S(=O)(=O)N2CCCC(c3nc(-c4ccc(C)o4)no3)C2)c1 (stereo not given), the “inhibition” value was 3.94%.
With CC(=O)Nc1ccc(S(=O)(=O)N2CCN(Cc3ccccc3[N+](=O)[O-])CC2)cc1 the “inhibition” value was -7.97%.
With COC/C=C/C1=CC2=CC(=O)C(C)(O)C(=O)C2=CO1 (stereo not given) the “inhibition” value was 18.6%.
For CCOc1cc(/C=N\NC(=O)Cn2nnc3ccccc32)ccc1O, the IC50 was 5.43 µM (active).
With O=C(CCS(=O)(=O)c1ccc(Cl)cc1)Oc1ccc2c(c1)OCO2 the IC50 was 78 µM (active).
For Nc1c(/C=C2/C=CC(=O)C(O)=C2)c(=O)nc2sc(CC(=O)N3CCCCC3)nn12, the IC50 was 10.5 µM (active).
In the case of Cc1n[nH]c(=O)nc1Nc1ccc(O)cc1, the IC50 is reported as 2.48 µM (active).
For CCOC(=O)C1(Cc2ccc(Cl)cc2)CCN(C(=O)CCc2ccncc2)CC1, the “inhibition” value was -4.52%.
For CCCOc1ccccc1/C=C1\SC(N2CCCCC2)=NC1=O, the “inhibition” value was 29.5%.
For Oc1ccc(-c2nc(=S)[nH][nH]2)cc1, the IC50 was 2.49 µM (active).
In the case of Oc1ccc(NC(=S)Nc2ccccc2)cc1, the IC50 is reported as 4.74 µM (active) and 4.32 µM (active).
For O=C(O)c1cccc(S(=O)(=O)Nc2ccc3oc(=O)sc3c2)c1, the “inhibition” value was 24.3%.
For COc1ccc(CC(=O)N/N=C(\C)CC(=O)Nc2ccc(N(C)C)cc2)cc1OC, the IC50 was 3.9 µM (active).
For N#C/C(=C\c1ccc(O)c(O)c1)C(=O)Nc1ccccc1, the IC50 was 12.6 µM (active).
For COc1cc(/C=N\NC(=O)c2c(C)nc3cc(C)ccn23)ccc1O, the IC50 was 4.52 µM (active).
With Nc1ccc(OCCCc2c(N)nc(N)nc2N)cc1 the IC50 was 6.58 µM (active).
For COc1cc([C@@H]2Oc3cc(C4Oc5cc(O)cc(O)c5C(=O)[C@H]4O)ccc3O[C@H]2CO)ccc1O (stereo not given in full), the IC50 was 31.4 µM (active).
In the case of CN(C)c1ccc(NC(=O)CCN2CCN(c3ccccn3)CC2)cc1, the IC50 is reported as 4.88 µM (active).
For CCN(CC)S(=O)(=O)c1ccc(OC)c(NC(=S)Nc2cccc(C)c2)c1, the “inhibition” value was -0.28%.
For Cc1cc(N)ccc1N=Nc1c(C)n(C)n(-c2ccccc2)c1=O, the IC50 was 8.16 µM (active).
For COc1cc(/C=N\NC(=O)c2ccc(Cn3nc([N+](=O)[O-])c(Cl)c3C)o2)ccc1O, the IC50 was 6.71 µM (active).
In the case of S=c1[nH]nc(-c2n[nH]c3c2CCC3)n1/N=C/C=C/c1ccco1, the IC50 is reported as 28.2 µM (active).
With COC/C=C/C1=CC2=CC(=O)C(C)(OC(=O)CCC(=O)OC)C(=O)C2=CO1 (stereo not given) the “inhibition” value was 2.78%.
In the case of CO[C@@H]1O[C@@H]2COC(c3ccccc3)O[C@@H]2[C@@H](OC)[C@@H]1O (stereo not given in full), the “inhibition” value is reported as -34.3%.
With c1coc(-c2nnc(-c3ccco3)nn2)c1 the “inhibition” value was 12.1%.
With CC(=O)Nc1cccc(C(=O)OCC(=O)Nc2nnc(-c3ccccc3)o2)c1 the “inhibition” value was 24.2%.
For Cc1ccc(-c2cc(C(=O)NCc3ccco3)c3ccccc3n2)o1, the “inhibition” value was -48.7%.
In the case of CS(=O)(=O)c1ccc(N)c(SSc2cc(S(C)(=O)=O)ccc2N)c1, the “inhibition” value is reported as 23.8%.
In the case of O=C(O)c1ccc(-n2c(-c3cc(-c4ccco4)[nH]n3)n[nH]c2=S)cc1, the “inhibition” value is reported as 27.3%.
For COc1ccc2nc(COC(=O)c3cccs3)c(C(C)=O)[n+]([O-])c2c1, the “inhibition” value was 15%.
With O=c1c2ccccc2sn1-c1cc(S(=O)(=O)N2CCOCC2)ccc1N1CCOCC1 the IC50 was 12.5 µM (active).
In the case of CCOC(=O)C[n+]1c(C)sc2ccc(OC)cc21, the “inhibition” value is reported as 19.2%.
In the case of Cc1cc(/C=N/Nc2ccc([N+](=O)[O-])cn2)c(C)n1-c1ccc(C(=O)O)cc1, the “inhibition” value is reported as -1.71%.
With Cc1c(NC(=O)C(C)OC(=O)/C=C/c2ccco2)c(=O)n(-c2ccccc2)n1C (stereo not given) the “inhibition” value was 12.1%.
With O=C(Nc1ccc(CN2CCOCC2)cc1)c1ccc(N2CCCC2)c([N+](=O)[O-])c1 the “inhibition” value was -12.7%.
For Cn1cccc1/C=N/NC(=O)c1cccc(OC(F)(F)C(F)F)c1, the “inhibition” value was -48.6%.
For COc1ccc(CC(O)COS(N)(=O)=O)cc1 (stereo not given), the “inhibition” value was -27.6%.
For CCn1c(SCC(=O)Nc2cccc(C(C)=O)c2)nnc1C(C)C, the “inhibition” value was 22.6%.
With Oc1ccc(O)cc1 the IC50 was 7.46 µM (active).
In the case of CCOc1cc(/C=C2\C(=O)NN(c3ccccc3)C2=O)cc([N+](=O)[O-])c1O, the IC50 is reported as 6.78 µM (active).
With O=C(NCc1ccco1)C1CC(=O)N(c2ccc(O)cc2)C1 (stereo not given) the IC50 was 6.48 µM (active).
With CCC(=O)N1CCc2cc(S(=O)(=O)N(C)c3ccc(OC)cc3OC)ccc21 the “inhibition” value was 22.4%.
In the case of O=c1c(-c2ccc([N+](=O)[O-])cc2)coc2c(O)c(O)ccc12, the IC50 is reported as 11.1 µM (active).
With COc1cc(SC#N)ccc1N=Cc1c(C)[nH]n(-c2cccc3ccccc23)c1=O the “inhibition” value was 16%.
In the case of O=C1CCCC/C1=C\Nc1ccc(O)cc1, the IC50 is reported as 4.32 µM (active).
For CCN1C(=O)CC(N2CCC(Nc3ccc(OC)cc3)CC2)C1=O (stereo not given), the IC50 was 4.87 µM (active).
With Cc1oc2c(O)c(O)ccc2c(=O)c1-c1cnn(-c2ccccc2)c1 the IC50 was 9.31 µM (active).
In the case of CCN(C(=O)CN1CCN(c2cccc(Cl)c2)CC1)c1c(N)n(Cc2ccccc2)c(=O)[nH]c1=O, the “inhibition” value is reported as -12.3%.
With COc1cc(/C=N/N(C)c2ccccc2)ccc1O the IC50 was 8.84 µM (active).
With COc1cc(C=O)c(Cl)cc1OCC(N)=O the “inhibition” value was -17.1%.
With COc1cc(/C=N/Nc2nc3ccccc3o2)cc(OC)c1O the IC50 was 6.58 µM (active).
For O=C(O)c1cc(N/N=C/c2cccc3ccccc23)ccc1Cl, the “inhibition” value was 23.8%.
For Oc1ccc2ccccc2c1C=Nc1ccc(N2CCOCC2)cc1, the IC50 was 2.74 µM (active).
For CCOC(=O)c1c(C)[nH]c(C)c1C(=O)CSc1nc2ccccc2[nH]1, the “inhibition” value was 6.27%.
With O=C(Nc1ccc(O)cc1)c1ccc(NC(=O)C2CCCO2)cc1 (stereo not given) the IC50 was 7.4 µM (active).
